In PubChem BioAssay (NCI):
This is part of a sample that, as a whole, favours compounds with a hit. Of some 79,000 tested, about 15% had one in any assay. Unmarked numbers belong to inactive results. The source made the active and inactive calls. Cut-off read from the data, not from the text of the source: active = growth inhibition above about 70%; inactive = the rest.

Experiment: NCI Yeast Anticancer Drug Screen. Data for the bub3 strain (AID 167)
Details: S. cerevisiae bub3 mutant strain, at 5.0 µM (retest, dose inferred, filed as 0.5), active compounds read high
Summary of the method: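 Whole-cell yeast assay. The mutant strain was incubated with compounds, and growth inhibition was determined by comparison with vehicle-treated cells.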
`O=[N+]([O-])c1cc(F)c(Sc2cc(Br)c([N+](=O)[O-])cc2F)cc1Br` showed a growth inhibition of 6%. `C=CS(=O)(=O)c1ccc(C)cc1` gave a growth inhibition of 4%. With `NC(CSSCC(N)C(=O)Nc1ccc2ccccc2c1)C(=O)Nc1ccc2ccccc2c1` (stereo not given) the growth inhibition was 37%. Work on `COc1ccc(C2=CCC3C4CC=C5CC(O)CCC5(C)C4CCC23C)s1` (stereo not given) yielded a growth inhibition of -1%. Work on `O=C(O)COc1ccccc1C(=O)O` yielded a growth inhibition of -5%. `O=[N+]([O-])c1ccc(NNS(=O)(=O)c2ccccc2)c([N+](=O)[O-])c1` gave a growth inhibition of 4%. Work on `CCOc1nc(N)nc(C)c1N=Nc1ccc(Cl)cc1` yielded a growth inhibition of -1%. Compound `Nc1ccc2c(c1)CCc1ccccc1-2` has a growth inhibition of -7%. Work on `O=c1c2cc3c(cc2c2cccc4c2n1CCC4)OCO3` yielded a growth inhibition of 2%. In the case of `O=C(COc1ccc(Br)cc1Br)N1N=C(c2ccc([N+](=O)[O-])o2)CC1(O)c1ccccc1` (stereo not given), the growth inhibition is reported as 7%. `Nc1cc(Br)cc2c1[nH]c1ccc(Br)cc12` gave a growth inhibition of 18%. Work on `Clc1ccccc1CCc1cc(-c2ccccc2)n[nH]1` yielded a growth inhibition of 16%. Compound `O=C(CSc1nnc(-c2ccc(N=Cc3ccc(Cl)cc3)cc2)o1)Nc1ccccc1Cl` has a growth inhibition of -1%. With `COC(=O)CCCCC(=O)N(C(C)C)C(C)C` the growth inhibition was 2%. With `CCc1ccccc1NC(=O)C(=O)CC(=O)c1ccc(Cl)s1` the growth inhibition was 2%. For `CCNC(=S)N/N=C/c1ccccn1`, the growth inhibition was -15%. Work on `[N-]=[N+]=Nc1c(C=O)c(=O)n(-c2ccccc2)c2ccccc12` yielded a growth inhibition of -23%. With `COc1cc2c(c(O)c1C)C(=O)C(Cl)=CC2=O` the growth inhibition was 99% (active). `O=c1[nH]c(=O)c2cc([N+](=O)[O-])cc([N+](=O)[O-])c2[nH]1` showed a growth inhibition of 8%. `CCOC(=O)NC(=S)Nc1ccsc1` showed a growth inhibition of -3%. Compound `O=C(/C(O)=C(\O)C(=O)N(C1CCCCC1)C1CCCCC1)N(C1CCCCC1)C1CCCCC1` has a growth inhibition of 4%. `Nc1nccc2c1ncn2C1C=C(CO)C(O)C1O` (stereo not given) gave a growth inhibition of 21%. `NC(=Nc1ccccc1)c1ccc2c(c1)c1c(n2Cc2ccccc2)CCCC1` showed a growth inhibition of -2%. For `CC/C(=C(/CC)c1ccc(O)cc1)c1ccc([O-])cc1.CC/C(=C(/CC)c1ccc(O)cc1)c1ccc([O-])cc1.O=C([CH-]C(=O)c1ccccc1)c1ccccc1.O=C([CH-]C(=O)c1ccccc1)c1ccccc1.[Ti+4]`, the growth inhibition was 78% (active). For `CC(=O)c1c(O)c2ccc(Cl)cc2[nH]c1=O`, the growth inhibition was 71% (active). Work on `CCOC(=O)c1cnccc1CC1(C#N)c2ccccc2C=CN1C(=O)c1ccccc1` (stereo not given) yielded a growth inhibition of 6%. `O=c1cc(-c2ccccc2)oc(-c2ccccc2)c1` showed a growth inhibition of -68%. For `CCCCCC/C=C\C=O`, the growth inhibition was -2%. `O=C1NC(=O)C(c2ccccc2)(c2ccccc2)C2CC3c4[nH]c5ccccc5c4CCN3CC12` (stereo not given) gave a growth inhibition of 6%. With `Nc1ccc(-c2ccc(N)cc2S(=O)(=O)O)c(S(=O)(=O)O)c1` the growth inhibition was 2%. For `Oc1ccc2ccccc2c1/C=N\Sc1ccccc1`, the growth inhibition was -2%. In the case of `CCCC(C)c1ccc(O)cc1` (stereo not given), the growth inhibition is reported as -2%. In the case of `CCOC(=O)/C(=C\c1ccc(Cl)cc1)C(C)=O`, the growth inhibition is reported as 79% (active). With `O=C(O)C(SC1=NNC2(C(=O)N1)c1ccccc1-c1ccccc12)SC1=NNC2(C(=O)N1)c1ccccc1-c1ccccc12` the growth inhibition was 9%. With `Cc1sc(Cc2ccccc2)nc1-c1ccc(N=Cc2ccc(N(CCOS(C)(=O)=O)CCOS(C)(=O)=O)cc2)cc1` the growth inhibition was 1%. Work on `CCCCc1ccc(Nc2nc(N)c3[nH]cnc3n2)cc1` yielded a growth inhibition of 16%. Compound `O=C(c1c(F)c(F)c(F)c(F)c1F)n1c(=S)n(C(=O)c2c(F)c(F)c(F)c(F)c2F)c2ccccc21` has a growth inhibition of 2%. In the case of `Cc1ccnc2sc3ccccc3c(=O)c12`, the growth inhibition is reported as 6%. Compound `O=[N+]([O-])c1ccc2c(c1)CCc1ccccc1-2` has a growth inhibition of -15%. For `NNc1ccc(Br)cc1`, the growth inhibition was 98% (active).

Same assay, conditions: S. cerevisiae bub3 mutant strain, at 50.0 µM (retest, dose inferred, filed as 5.0), active compounds read high
`O=[N+]([O-])c1cc(F)c(Sc2cc(Br)c([N+](=O)[O-])cc2F)cc1Br` showed a growth inhibition of -3%. With `C=CS(=O)(=O)c1ccc(C)cc1` the growth inhibition was 61%. For `NC(CSSCC(N)C(=O)Nc1ccc2ccccc2c1)C(=O)Nc1ccc2ccccc2c1` (stereo not given), the growth inhibition was 99% (active). `COc1ccc(C2=CCC3C4CC=C5CC(O)CCC5(C)C4CCC23C)s1` (stereo not given) showed a growth inhibition of 30%. `O=C(O)COc1ccccc1C(=O)O` showed a growth inhibition of -5%. Compound `O=[N+]([O-])c1ccc(NNS(=O)(=O)c2ccccc2)c([N+](=O)[O-])c1` has a growth inhibition of 13%. Work on `CCOc1nc(N)nc(C)c1N=Nc1ccc(Cl)cc1` yielded a growth inhibition of 19%. `Nc1ccc2c(c1)CCc1ccccc1-2` gave a growth inhibition of 65%. For `O=c1c2cc3c(cc2c2cccc4c2n1CCC4)OCO3`, the growth inhibition was 31%. `O=C(COc1ccc(Br)cc1Br)N1N=C(c2ccc([N+](=O)[O-])o2)CC1(O)c1ccccc1` (stereo not given) gave a growth inhibition of 7%. In the case of `Nc1cc(Br)cc2c1[nH]c1ccc(Br)cc12`, the growth inhibition is reported as 98% (active). For `Clc1ccccc1CCc1cc(-c2ccccc2)n[nH]1`, the growth inhibition was 97% (active). `O=C(CSc1nnc(-c2ccc(N=Cc3ccc(Cl)cc3)cc2)o1)Nc1ccccc1Cl` showed a growth inhibition of 20%. For `COC(=O)CCCCC(=O)N(C(C)C)C(C)C`, the growth inhibition was 4%. In the case of `CCc1ccccc1NC(=O)C(=O)CC(=O)c1ccc(Cl)s1`, the growth inhibition is reported as 1%. For `CCNC(=S)N/N=C/c1ccccn1`, the growth inhibition was 95% (active). `[N-]=[N+]=Nc1c(C=O)c(=O)n(-c2ccccc2)c2ccccc12` showed a growth inhibition of 26%. In the case of `COc1cc2c(c(O)c1C)C(=O)C(Cl)=CC2=O`, the growth inhibition is reported as 99% (active). For `O=c1[nH]c(=O)c2cc([N+](=O)[O-])cc([N+](=O)[O-])c2[nH]1`, the growth inhibition was 70% (active). `CCOC(=O)NC(=S)Nc1ccsc1` showed a growth inhibition of 3%. In the case of `O=C(/C(O)=C(\O)C(=O)N(C1CCCCC1)C1CCCCC1)N(C1CCCCC1)C1CCCCC1`, the growth inhibition is reported as 95% (active). With `Nc1nccc2c1ncn2C1C=C(CO)C(O)C1O` (stereo not given) the growth inhibition was 94% (active). In the case of `NC(=Nc1ccccc1)c1ccc2c(c1)c1c(n2Cc2ccccc2)CCCC1`, the growth inhibition is reported as 92% (active). With `CC/C(=C(/CC)c1ccc(O)cc1)c1ccc([O-])cc1.CC/C(=C(/CC)c1ccc(O)cc1)c1ccc([O-])cc1.O=C([CH-]C(=O)c1ccccc1)c1ccccc1.O=C([CH-]C(=O)c1ccccc1)c1ccccc1.[Ti+4]` the growth inhibition was 98% (active). For `CC(=O)c1c(O)c2ccc(Cl)cc2[nH]c1=O`, the growth inhibition was 91% (active). In the case of `CCOC(=O)c1cnccc1CC1(C#N)c2ccccc2C=CN1C(=O)c1ccccc1` (stereo not given), the growth inhibition is reported as 71% (active). Work on `O=c1cc(-c2ccccc2)oc(-c2ccccc2)c1` yielded a growth inhibition of -56%. Work on `CCCCCC/C=C\C=O` yielded a growth inhibition of 6%. For `O=C1NC(=O)C(c2ccccc2)(c2ccccc2)C2CC3c4[nH]c5ccccc5c4CCN3CC12` (stereo not given), the growth inhibition was 51%. `Nc1ccc(-c2ccc(N)cc2S(=O)(=O)O)c(S(=O)(=O)O)c1` gave a growth inhibition of 7%. With `Oc1ccc2ccccc2c1/C=N\Sc1ccccc1` the growth inhibition was 99% (active). `CCCC(C)c1ccc(O)cc1` (stereo not given) showed a growth inhibition of 17%. With `CCOC(=O)/C(=C\c1ccc(Cl)cc1)C(C)=O` the growth inhibition was 99% (active). In the case of `O=C(O)C(SC1=NNC2(C(=O)N1)c1ccccc1-c1ccccc12)SC1=NNC2(C(=O)N1)c1ccccc1-c1ccccc12`, the growth inhibition is reported as 93% (active). In the case of `Cc1sc(Cc2ccccc2)nc1-c1ccc(N=Cc2ccc(N(CCOS(C)(=O)=O)CCOS(C)(=O)=O)cc2)cc1`, the growth inhibition is reported as 94% (active). Work on `CCCCc1ccc(Nc2nc(N)c3[nH]cnc3n2)cc1` yielded a growth inhibition of 31%. With `O=C(c1c(F)c(F)c(F)c(F)c1F)n1c(=S)n(C(=O)c2c(F)c(F)c(F)c(F)c2F)c2ccccc21` the growth inhibition was 91% (active). With `Cc1ccnc2sc3ccccc3c(=O)c12` the growth inhibition was 92% (active). With `O=[N+]([O-])c1ccc2c(c1)CCc1ccccc1-2` the growth inhibition was 78% (active). In the case of `NNc1ccc(Br)cc1`, the growth inhibition is reported as 96% (active).
